Measurements published in PubChem BioAssay (NCI).
About 79,000 compounds went through this panel and 15% of them were active in at least one assay; those are over-represented in the sample as a whole. Rule as the data show it: active = growth inhibition above about 70%; inactive = the rest.

What was measured:
[1] = NCI Yeast Anticancer Drug Screen. Data for the rad50 strain (AID 155);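 also: 0% = growth of vehicle-only cultures of the same strain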; settings: S. cerevisiae rad50 strain growth inhibition, hits give high values; at 50.0 µM unless noted
Procedure, shortened: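 Genetically altered yeast (DNA repair pathway); compound treatment; growth inhibition vs vehicle ctrl.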

[2] = NCI Yeast Anticancer Drug Screen. Data for the mec2-1 strain (AID 157); settings: S. cerevisiae mec2-1 strain, hits give high values; at 50.0 µM unless noted
Procedure, shortened: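 Cells of the genetically defined mec2-1 yeast strain are incubated with test compound. Inhibition of growth is calculated against vehicle-treated controls.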

[3] = NCI Yeast Anticancer Drug Screen. Data for the sgs1 mgt1 strain (AID 161);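 also: 0% = growth of cultures given vehicle only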; settings: S. cerevisiae sgs1 mgt1 strain, hits give high values; at 50.0 µM unless noted
Procedure, shortened: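 Inhibition of yeast growth, normalised to vehicle-treated controls, is reported for a strain bearing genetic alterations in DNA damage repair.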

[4] = NCI Yeast Anticancer Drug Screen. Data for the cln2 rad14 strain (AID 165);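 also: 0% = growth equal to vehicle treated cultures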; settings: S. cerevisiae cln2 rad14 strain, hits give high values; at 50.0 µM unless noted
Procedure, shortened: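 The screen exposed genetically defined yeast (cln2 rad14) to test compounds and scored growth inhibition relative to vehicle-treated controls.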

[5] = NCI Yeast Anticancer Drug Screen. Data for the bub3 strain (AID 167); settings: S. cerevisiae bub3 mutant strain, hits give high values; at 50.0 µM unless noted
Procedure, shortened: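 Yeast carrying a defined mutation is treated with each compound, and growth is compared with that of vehicle-exposed cells to give inhibition.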

[6] = NCI Yeast Anticancer Drug Screen. Data for the mlh1 rad18 strain (AID 175); settings: S. cerevisiae mlh1 rad18 strain growth inhibition, hits give high values; at 50.0 µM unless noted
Procedure, shortened: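 Compound-treated yeast growth, normalised to vehicle controls. Strain bears defined DNA repair mutations.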

Measured: growth inhibition

CC12CC(=O)OC1(C)C1CCC2C1 (stereo not drawn)
inactive: [1] 9.25% | [2] 10.3% | [3] -5.25% | [4] -10.7% | [5] -10.2% | [6] 9.05%

O=C(CSC(=S)N1CCOCC1)Nc1nc2c(s1)CCCC2
inactive: [1] -15.1% | [2] -32% | [3] -28.2% | [4] 2.6% | [5] -1.65% | [6] -16.3%

Cc1ccc(C2=CC=C(c3ccccc3)C2)cc1
inactive: [1] -22.1% | [2] 5.8% | [3] -24.1% | [4] 58.6% | [5] 4.4% | [6] 36.6%
